The values below come from the supplement of paper PMC10849652.

Of roughly 7,900 targets only a part is listed; those with a hit were picked by preference. About 0.6% of all pairs of compound and target were hits.

Chain of UniProt O76080 (O76080 whole entry, looked up): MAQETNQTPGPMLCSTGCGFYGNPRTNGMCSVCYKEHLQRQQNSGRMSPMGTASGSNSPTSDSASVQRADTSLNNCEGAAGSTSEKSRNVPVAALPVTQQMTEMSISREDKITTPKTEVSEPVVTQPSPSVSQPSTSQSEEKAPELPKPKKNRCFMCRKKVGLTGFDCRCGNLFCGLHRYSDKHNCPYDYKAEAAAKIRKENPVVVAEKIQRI
Chain of UniProt Q9NRH1 (Q9NRH1 whole entry, looked up): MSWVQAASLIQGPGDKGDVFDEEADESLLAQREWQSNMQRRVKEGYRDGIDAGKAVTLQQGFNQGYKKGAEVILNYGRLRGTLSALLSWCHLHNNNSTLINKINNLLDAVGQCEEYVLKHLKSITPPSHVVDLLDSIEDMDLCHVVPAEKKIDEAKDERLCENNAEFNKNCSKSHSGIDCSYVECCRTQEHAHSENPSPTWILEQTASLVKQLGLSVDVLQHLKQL
Chain of UniProt Q9C0D3 (Q9C0D3 whole entry, looked up): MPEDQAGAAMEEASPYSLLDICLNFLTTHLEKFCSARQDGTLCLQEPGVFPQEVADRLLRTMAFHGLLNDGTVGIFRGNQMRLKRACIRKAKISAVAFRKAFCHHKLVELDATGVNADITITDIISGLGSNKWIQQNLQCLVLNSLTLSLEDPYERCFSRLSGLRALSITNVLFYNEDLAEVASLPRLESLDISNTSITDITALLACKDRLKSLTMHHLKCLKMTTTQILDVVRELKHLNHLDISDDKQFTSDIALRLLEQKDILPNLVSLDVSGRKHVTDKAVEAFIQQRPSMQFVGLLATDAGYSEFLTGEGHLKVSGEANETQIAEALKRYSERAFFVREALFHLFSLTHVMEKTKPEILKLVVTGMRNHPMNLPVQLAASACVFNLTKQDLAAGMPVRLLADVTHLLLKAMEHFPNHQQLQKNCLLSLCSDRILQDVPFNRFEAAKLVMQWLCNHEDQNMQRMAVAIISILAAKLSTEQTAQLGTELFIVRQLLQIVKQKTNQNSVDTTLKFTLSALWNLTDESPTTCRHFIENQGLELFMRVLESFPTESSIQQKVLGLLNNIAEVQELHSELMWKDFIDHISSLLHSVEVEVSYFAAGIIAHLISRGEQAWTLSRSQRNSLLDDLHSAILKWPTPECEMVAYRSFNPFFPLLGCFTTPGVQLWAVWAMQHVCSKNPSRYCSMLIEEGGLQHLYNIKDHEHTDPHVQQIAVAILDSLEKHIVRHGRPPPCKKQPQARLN
Chain of UniProt Q8N4Q0 (Q8N4Q0 whole entry, looked up): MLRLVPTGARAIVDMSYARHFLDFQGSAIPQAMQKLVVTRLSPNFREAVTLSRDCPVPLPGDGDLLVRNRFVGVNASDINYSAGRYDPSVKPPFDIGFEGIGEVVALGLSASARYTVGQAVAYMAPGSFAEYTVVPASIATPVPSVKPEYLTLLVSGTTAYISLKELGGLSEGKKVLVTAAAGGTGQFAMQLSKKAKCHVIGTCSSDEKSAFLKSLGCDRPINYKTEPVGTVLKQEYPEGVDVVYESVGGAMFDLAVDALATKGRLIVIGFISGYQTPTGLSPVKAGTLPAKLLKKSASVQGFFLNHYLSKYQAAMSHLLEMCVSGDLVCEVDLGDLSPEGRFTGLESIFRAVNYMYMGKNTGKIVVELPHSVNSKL
Chain of UniProt Q86VM9 (Q86VM9 whole entry, looked up): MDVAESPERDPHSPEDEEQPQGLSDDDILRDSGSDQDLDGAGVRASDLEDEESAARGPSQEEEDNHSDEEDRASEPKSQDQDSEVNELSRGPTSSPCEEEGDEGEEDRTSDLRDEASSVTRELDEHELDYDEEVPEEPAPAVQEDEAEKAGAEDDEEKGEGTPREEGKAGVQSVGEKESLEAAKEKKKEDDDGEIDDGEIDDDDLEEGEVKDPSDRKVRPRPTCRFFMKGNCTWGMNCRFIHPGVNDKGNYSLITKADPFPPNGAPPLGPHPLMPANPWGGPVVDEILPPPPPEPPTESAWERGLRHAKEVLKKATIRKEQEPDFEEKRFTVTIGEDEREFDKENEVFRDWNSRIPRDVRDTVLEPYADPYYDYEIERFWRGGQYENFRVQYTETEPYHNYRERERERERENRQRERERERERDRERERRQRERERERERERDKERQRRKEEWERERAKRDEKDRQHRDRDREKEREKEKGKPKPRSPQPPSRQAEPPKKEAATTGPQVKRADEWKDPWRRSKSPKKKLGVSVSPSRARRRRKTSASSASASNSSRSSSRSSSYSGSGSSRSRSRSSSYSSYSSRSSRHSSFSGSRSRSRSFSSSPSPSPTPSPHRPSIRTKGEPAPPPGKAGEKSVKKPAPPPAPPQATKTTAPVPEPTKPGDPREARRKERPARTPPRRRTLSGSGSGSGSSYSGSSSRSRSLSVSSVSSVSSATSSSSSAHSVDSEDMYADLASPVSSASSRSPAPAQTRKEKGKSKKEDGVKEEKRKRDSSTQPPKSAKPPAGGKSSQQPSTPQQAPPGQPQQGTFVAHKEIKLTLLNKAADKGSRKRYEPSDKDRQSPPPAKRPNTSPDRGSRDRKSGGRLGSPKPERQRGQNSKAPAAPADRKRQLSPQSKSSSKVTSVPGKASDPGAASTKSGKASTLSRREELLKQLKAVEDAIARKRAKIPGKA
Chain of UniProt Q6FIF0 (Q6FIF0 whole entry, looked up): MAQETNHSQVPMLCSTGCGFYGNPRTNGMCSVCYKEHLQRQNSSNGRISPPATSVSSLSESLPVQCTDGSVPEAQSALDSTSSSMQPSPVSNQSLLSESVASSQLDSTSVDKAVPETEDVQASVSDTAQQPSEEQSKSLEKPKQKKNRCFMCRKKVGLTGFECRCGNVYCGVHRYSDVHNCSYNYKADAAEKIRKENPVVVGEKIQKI
Chain of UniProt Q8NAF0 (Q8NAF0 whole entry, looked up): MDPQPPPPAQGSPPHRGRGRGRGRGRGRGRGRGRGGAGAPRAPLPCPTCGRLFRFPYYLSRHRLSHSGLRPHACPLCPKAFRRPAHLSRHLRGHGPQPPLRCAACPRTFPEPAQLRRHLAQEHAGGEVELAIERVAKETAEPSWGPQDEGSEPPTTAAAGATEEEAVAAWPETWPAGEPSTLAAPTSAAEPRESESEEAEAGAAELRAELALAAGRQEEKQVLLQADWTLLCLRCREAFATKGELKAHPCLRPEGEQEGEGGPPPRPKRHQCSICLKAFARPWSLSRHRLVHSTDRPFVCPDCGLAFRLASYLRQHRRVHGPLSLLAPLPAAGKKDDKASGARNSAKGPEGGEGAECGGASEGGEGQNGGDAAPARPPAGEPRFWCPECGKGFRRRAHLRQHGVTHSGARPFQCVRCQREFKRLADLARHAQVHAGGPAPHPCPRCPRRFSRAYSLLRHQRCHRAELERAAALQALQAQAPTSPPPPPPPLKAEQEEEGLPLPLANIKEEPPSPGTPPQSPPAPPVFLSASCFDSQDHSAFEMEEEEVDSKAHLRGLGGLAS
Chain of UniProt Q8NB15 (Q8NB15 whole entry, looked up): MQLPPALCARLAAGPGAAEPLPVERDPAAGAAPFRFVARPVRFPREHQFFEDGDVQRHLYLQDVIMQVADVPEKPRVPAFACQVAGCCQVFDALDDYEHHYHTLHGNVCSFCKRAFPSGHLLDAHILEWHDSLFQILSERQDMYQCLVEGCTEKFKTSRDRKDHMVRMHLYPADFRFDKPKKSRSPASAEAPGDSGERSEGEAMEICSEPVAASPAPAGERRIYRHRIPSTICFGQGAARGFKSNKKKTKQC
Chain of UniProt P63104 (P63104 whole entry, looked up): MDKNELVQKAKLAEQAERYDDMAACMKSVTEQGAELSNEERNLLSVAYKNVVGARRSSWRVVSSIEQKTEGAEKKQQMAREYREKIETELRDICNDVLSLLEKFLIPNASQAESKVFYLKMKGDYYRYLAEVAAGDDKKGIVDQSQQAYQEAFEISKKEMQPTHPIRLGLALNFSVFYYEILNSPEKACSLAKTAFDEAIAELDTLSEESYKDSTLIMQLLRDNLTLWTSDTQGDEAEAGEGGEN
Chain of UniProt Q5VVQ6 (Q5VVQ6 whole entry, looked up): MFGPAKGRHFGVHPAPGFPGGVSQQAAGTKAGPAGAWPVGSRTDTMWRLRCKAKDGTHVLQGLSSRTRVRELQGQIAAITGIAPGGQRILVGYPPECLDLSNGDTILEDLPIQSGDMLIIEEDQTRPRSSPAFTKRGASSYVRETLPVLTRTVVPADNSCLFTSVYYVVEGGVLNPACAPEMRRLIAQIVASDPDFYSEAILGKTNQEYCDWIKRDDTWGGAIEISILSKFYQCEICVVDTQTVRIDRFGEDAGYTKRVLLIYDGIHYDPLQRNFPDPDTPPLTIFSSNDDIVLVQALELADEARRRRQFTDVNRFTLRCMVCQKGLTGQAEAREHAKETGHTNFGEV
Chain of UniProt Q96JP5 (Q96JP5 whole entry, looked up): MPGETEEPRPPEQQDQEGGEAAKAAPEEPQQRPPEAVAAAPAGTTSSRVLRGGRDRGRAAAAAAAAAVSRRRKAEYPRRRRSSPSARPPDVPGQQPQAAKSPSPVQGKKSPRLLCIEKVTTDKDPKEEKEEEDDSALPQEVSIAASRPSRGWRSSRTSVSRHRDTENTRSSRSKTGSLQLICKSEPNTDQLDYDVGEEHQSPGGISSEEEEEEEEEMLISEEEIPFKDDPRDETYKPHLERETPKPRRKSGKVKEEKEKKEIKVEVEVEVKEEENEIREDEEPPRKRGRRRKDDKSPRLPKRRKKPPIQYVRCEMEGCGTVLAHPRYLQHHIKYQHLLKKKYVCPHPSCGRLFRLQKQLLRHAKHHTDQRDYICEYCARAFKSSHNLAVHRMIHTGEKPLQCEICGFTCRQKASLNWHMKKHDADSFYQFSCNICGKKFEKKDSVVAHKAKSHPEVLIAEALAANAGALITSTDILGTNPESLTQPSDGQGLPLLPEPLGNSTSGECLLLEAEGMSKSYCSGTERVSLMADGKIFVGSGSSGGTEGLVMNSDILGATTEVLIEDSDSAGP
Chain of UniProt Q96EC8 (Q96EC8 whole entry, looked up): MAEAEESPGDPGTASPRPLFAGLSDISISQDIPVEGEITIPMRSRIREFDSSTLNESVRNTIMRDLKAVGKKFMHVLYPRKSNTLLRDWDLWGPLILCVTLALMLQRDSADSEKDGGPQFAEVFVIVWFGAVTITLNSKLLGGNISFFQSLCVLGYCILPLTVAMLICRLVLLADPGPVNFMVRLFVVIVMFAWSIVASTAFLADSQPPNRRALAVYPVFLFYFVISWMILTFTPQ

Compound in one assay: C1=CC=C(C=C1)[C@H](COC2=CC3=C(C=C2)NC(=O)N3)NC(=O)C4=CC=CN(C4=O)CC5=CC(=C(C=C5)F)F
Description: log2 fold change, soluble protein after heating vs DMSO (PISA); higher = thermal stabilisation; K562 cells, 10 uM, 30 min; active = over 0.2 and 3.5 SD of the protein, either way, in both replicates (recomputed). In short, it runs like this:
(§1)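 K562 cells at 2×10^6 cells/mL were treated for 30 min with 10 μM compound, and aliquots were heated for 3 min over 48°C-58°C before pooling. Extraction used PBS with 0.5% NP-40 at 4°C, and soluble protein was the supernatant after 21,000xg for 90 min, measured by TMTpro 16plex LC-MS/MS with channel sums equalised. Thermal stability values, relative to control samples and from duplicates, are log2 fold changes.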
YAE1 (UniProt Q9NRH1): the log2 fold change is -0.021 (inactive).

For the target ZMAT2 (UniProt Q96NC0), the log2 fold change was 0.029 (inactive).

ZFAND5 (UniProt O76080): the log2 fold change is -0.025 (inactive).

As to YBX1 (UniProt P67809), the log2 fold change is 0.105 (inactive).

For ZNF217 (UniProt O75362), the log2 fold change is -0.017 (inactive).

Take ZRANB2 (UniProt O95218): the log2 fold change is -0.002 (inactive).

As for ZADH2 (UniProt Q8N4Q0), the log2 fold change was 0.012 (inactive).

Take ZNF511 isoform 1 (UniProt Q8NB15): the log2 fold change was -0.015 (inactive).

For ZC3H18 (UniProt Q86VM9), the log2 fold change was 0.032 (inactive).

Take ZDHHC8 isoform 3 (UniProt Q9ULC8): the log2 fold change is 0.105 (inactive).

With ZC3H8 (UniProt Q8N5P1), the log2 fold change is 0.095 (inactive).

Regarding ZMYM1 (UniProt Q5SVZ6), the log2 fold change was 0.077 (inactive).

On to ZBTB21 (UniProt Q9ULJ3), for which the log2 fold change was -0.215 (inactive).

Regarding YIPF4 (UniProt Q9BSR8), the log2 fold change is -0.027 (inactive).

With YIPF5 isoform 3 (UniProt Q969M3), the log2 fold change is 0 (inactive).

With ZNF579 (UniProt Q8NAF0), the log2 fold change is 0.05 (inactive).

On to YPEL5 (UniProt P62699), for which the log2 fold change is -0.066 (inactive).

Take ZFP91 (UniProt Q96JP5): the log2 fold change is -0.038 (inactive).

YIPF6 (UniProt Q96EC8): the log2 fold change was 0.062 (inactive).

As for YOD1 (UniProt Q5VVQ6), the log2 fold change is -0.071 (inactive).

Consider YWHAZ (UniProt P63104), for which the log2 fold change is -0.012 (inactive).

As for YY1 (UniProt P25490), the log2 fold change is 0.013 (inactive).

In the case of ZEB2 (UniProt O60315), the log2 fold change was -0.125 (inactive).

Turning to ZER1 (UniProt Q7Z7L7), the log2 fold change is 0 (inactive).

In the case of YES1 (UniProt P07947), the log2 fold change was 0.025 (inactive).

With ZNF143 (UniProt P52747), the log2 fold change was 0.015 (inactive).

Take ZDHHC20 (UniProt Q5W0Z9): the log2 fold change was -0.023 (inactive).

Regarding ZDHHC5 (UniProt Q9C0B5), the log2 fold change is 0.015 (inactive).

As to ZFAND6 (UniProt Q6FIF0), the log2 fold change was 0 (inactive).

With ZYG11B (UniProt Q9C0D3), the log2 fold change is 0.057 (inactive).

On to ZNF277 (UniProt Q9NRM2), for which the log2 fold change was -0.134 (inactive).

As to YLPM1 (UniProt P49750), the log2 fold change is -0.092 (inactive).

With ZC3HC1 (UniProt Q86WB0), the log2 fold change is -0.091 (inactive).

For the target ZBTB17 isoform 2 (UniProt Q13105), the log2 fold change was -0.08 (inactive).

For the target YWHAZ (UniProt E7ESK7), the log2 fold change is 0.066 (inactive).

Compound in a further assay: CC1=C(SC2=C1C(=N[C@H](C3=NN=C(N32)C)CC(=O)N)C4=CC=C(C=C4)Cl)C
The assay is described as above. In short, it runs like this: as §1
For YAE1 (UniProt Q9NRH1), the log2 fold change was -0.111 (inactive).

For ZMAT2 (UniProt Q96NC0), the log2 fold change was -0.025 (inactive).

As to ZFAND5 (UniProt O76080), the log2 fold change is -0.21 (inactive).

In the case of ZNF512 (UniProt Q96ME7), the log2 fold change is -0.117 (inactive).

As for ZDHHC7 isoform 2 (UniProt Q9NXF8), the log2 fold change is 0.088 (inactive).

With YBX1 (UniProt P67809), the log2 fold change was -0.228 (inactive).

Regarding ZNF217 (UniProt O75362), the log2 fold change was 0.048 (inactive).

Regarding ZRANB2 (UniProt O95218), the log2 fold change is -0.073 (inactive).

For ZADH2 (UniProt Q8N4Q0), the log2 fold change was -0.039 (inactive).

On to ZNF511 isoform 1 (UniProt Q8NB15), for which the log2 fold change is -0.128 (inactive).

On to ZC3H18 (UniProt Q86VM9), for which the log2 fold change was -0.031 (inactive).

As for ZC3H8 (UniProt Q8N5P1), the log2 fold change is -0.089 (inactive).

ZMYM1 (UniProt Q5SVZ6): the log2 fold change is 0.082 (inactive).

Turning to ZBTB21 (UniProt Q9ULJ3), the log2 fold change is -0.152 (inactive).

Consider YIPF4 (UniProt Q9BSR8), for which the log2 fold change was 0.001 (inactive).

Turning to YIPF5 isoform 3 (UniProt Q969M3), the log2 fold change was 0.025 (inactive).

Take ZNF579 (UniProt Q8NAF0): the log2 fold change is -0.074 (inactive).

On to YPEL5 (UniProt P62699), for which the log2 fold change is 0.044 (inactive).

As for ZFP91 (UniProt Q96JP5), the log2 fold change was -0.221 (inactive).

For YIPF6 (UniProt Q96EC8), the log2 fold change was -0.04 (inactive).

With YOD1 (UniProt Q5VVQ6), the log2 fold change is 0.035 (inactive).

As for YWHAZ (UniProt P63104), the log2 fold change is 0.035 (inactive).

As for YY1 (UniProt P25490), the log2 fold change is -0.006 (inactive).

In the case of ZER1 (UniProt Q7Z7L7), the log2 fold change is -0.007 (inactive).

With YES1 (UniProt P07947), the log2 fold change was -0.056 (inactive).

Take ZNF143 (UniProt P52747): the log2 fold change was -0.013 (inactive).

ZDHHC20 (UniProt Q5W0Z9): the log2 fold change is -0.001 (inactive).

ZDHHC5 (UniProt Q9C0B5): the log2 fold change was 0.007 (inactive).

On to ZFAND6 (UniProt Q6FIF0), for which the log2 fold change was -0.015 (inactive).

For the target ZYG11B (UniProt Q9C0D3), the log2 fold change is 0.086 (inactive).

Regarding ZNF277 (UniProt Q9NRM2), the log2 fold change was 0.028 (inactive).

With YLPM1 (UniProt P49750), the log2 fold change is 0.11 (inactive).

Consider ZC3HC1 (UniProt Q86WB0), for which the log2 fold change was 0.07 (inactive).

For YWHAZ (UniProt E7ESK7), the log2 fold change is 0.009 (inactive).

Compound in another assay: CC1=C2C(=CC=C1)N=C(N(C2=O)C3=CC=CC=C3C)CN4C=NC5=C(N=CN=C54)N
The assay is described as above. In short, it runs like this:
as §1
As for YAE1 (UniProt Q9NRH1), the log2 fold change is 0.016 (inactive).

For the target ZMAT2 (UniProt Q96NC0), the log2 fold change was -0.009 (inactive).

For ZFAND5 (UniProt O76080), the log2 fold change is -0.129 (inactive).

As for ZDHHC7 isoform 2 (UniProt Q9NXF8), the log2 fold change is 0.131 (inactive).

Consider YBX1 (UniProt P67809), for which the log2 fold change was -0.143 (inactive).

ZNF217 (UniProt O75362): the log2 fold change is 0.163 (inactive).

For ZRANB2 (UniProt O95218), the log2 fold change was -0.07 (inactive).

In the case of ZADH2 (UniProt Q8N4Q0), the log2 fold change was -0.076 (inactive).

Turning to ZNF511 isoform 1 (UniProt Q8NB15), the log2 fold change is 0.064 (inactive).

On to ZC3H18 (UniProt Q86VM9), for which the log2 fold change is 0.035 (inactive).

Regarding ZC3H8 (UniProt Q8N5P1), the log2 fold change was -0.084 (inactive).

Turning to ZCCHC17 (UniProt Q9NP64), the log2 fold change is -0.124 (inactive).

For ZMYM1 (UniProt Q5SVZ6), the log2 fold change is -0.144 (inactive).

On to ZNF580 (UniProt Q9UK33), for which the log2 fold change was -0.16 (inactive).

Regarding ZBTB21 (UniProt Q9ULJ3), the log2 fold change is 0.058 (inactive).

On to YIPF4 (UniProt Q9BSR8), for which the log2 fold change was -0.019 (inactive).

Turning to YIPF5 isoform 3 (UniProt Q969M3), the log2 fold change is 0.018 (inactive).

For ZNF579 (UniProt Q8NAF0), the log2 fold change is -0.025 (inactive).

With YPEL5 (UniProt P62699), the log2 fold change is 0.016 (inactive).

With ZFP91 (UniProt Q96JP5), the log2 fold change was -0.052 (inactive).

Regarding YIPF6 (UniProt Q96EC8), the log2 fold change is 0.114 (inactive).

In the case of YOD1 (UniProt Q5VVQ6), the log2 fold change was 0.063 (inactive).

In the case of YWHAZ (UniProt P63104), the log2 fold change is -0.031 (inactive).

As to YY1 (UniProt P25490), the log2 fold change was -0.033 (inactive).

For ZEB2 (UniProt O60315), the log2 fold change was 0.137 (inactive).

For ZER1 (UniProt Q7Z7L7), the log2 fold change is 0.018 (inactive).

Consider YES1 (UniProt P07947), for which the log2 fold change is 0.126 (inactive).

In the case of ZNF143 (UniProt P52747), the log2 fold change is -0.022 (inactive).

Consider ZDHHC20 (UniProt Q5W0Z9), for which the log2 fold change is -0.047 (inactive).

In the case of ZDHHC5 (UniProt Q9C0B5), the log2 fold change was 0.04 (inactive).

Turning to ZFAND6 (UniProt Q6FIF0), the log2 fold change was 0.042 (inactive).

Regarding ZYG11B (UniProt Q9C0D3), the log2 fold change is 0.011 (inactive).

Regarding ZNF277 (UniProt Q9NRM2), the log2 fold change was -0.007 (inactive).

Turning to YLPM1 (UniProt P49750), the log2 fold change was 0.104 (inactive).

Take ZC3HC1 (UniProt Q86WB0): the log2 fold change is 0.1 (inactive).
